Of roughly 7,900 targets only a part is listed; those with a hit were picked by preference. About 0.6% of all pairs of compound and target were hits.
Experiments:
Experiment in all cases: log2 fold change, soluble protein after heating vs DMSO (PISA); higher = thermal stabilisation; K562 cells, 10 uM, 30 min; active = over 0.2 and 3.5 SD of the protein, either way, in both replicates (recomputed)
[1] = compound: NC(=O)Nc1cc(-c2cccc(F)c2)sc1C(=O)N[C@H]1CCCNC1
Procedure, shortened: (§1)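 Quantification of soluble protein used TMTpro 16plex LC-MS/MS, with channel sums equalised. Samples were the supernatant after 21,000xg for 90 min of pooled aliquots from K562 cells (2×10^6 cells/mL) treated with 10 μM compound for 30 min, heated for 3 min over 48°C-58°C, and extracted in PBS with 0.5% NP-40 at 4°C. Values, from duplicates, describe thermal stability against control samples on a log2 fold-change scale.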

[2] = compound: NC(=O)c1cnc(N[C@@H]2CCCC[C@@H]2N)nc1Nc1cccc(-n2nccn2)c1
Procedure, shortened: as §1

[3] = compound: NC1(c2ccc(-c3nc4ccn5c(=O)[nH]nc5c4cc3-c3ccccc3)cc2)CCC1
Procedure, shortened: as §1

[4] = compound: NCC(=O)Nc1ccc(-n2nc(C(F)(F)F)cc2-c2ccc3c(ccc4ccccc43)c2)cc1
Procedure, shortened: as §1

entinostat = compound: Nc1ccccc1NC(=O)c1ccc(CNC(=O)OCc2cccnc2)cc1 [entinostat]
Procedure, shortened: as §1

citarinostat = compound: O=C(CCCCCCNC(=O)c1cnc(N(c2ccccc2)c2ccccc2Cl)nc1)NO [citarinostat]
Procedure, shortened: as §1

silmitasertib = compound: O=C(O)c1ccc2c(c1)nc(Nc1cccc(Cl)c1)c1ccncc12 [silmitasertib]
Procedure, shortened: as §1

[5] = compound: O=C1NC(=O)C(c2cnc3ccccn23)=C1c1cn2c3c(cc(F)cc13)CN(C(=O)N1CCCCC1)CC2
Procedure, shortened: as §1

[6] = compound: c1cc(OCCN2CCCCC2)cc(-c2n[nH]c3ccc(-c4nnc[nH]4)cc23)c1
Procedure, shortened: as §1

vorinostat = compound: O=C(CCCCCCC(=O)Nc1ccccc1)NO [vorinostat]
Procedure, shortened: as §1

Measured: log2 fold change

TTI2 (UniProt Q6NXR4)
UniProt Q6NXR4, sequence (Q6NXR4 whole entry, looked up): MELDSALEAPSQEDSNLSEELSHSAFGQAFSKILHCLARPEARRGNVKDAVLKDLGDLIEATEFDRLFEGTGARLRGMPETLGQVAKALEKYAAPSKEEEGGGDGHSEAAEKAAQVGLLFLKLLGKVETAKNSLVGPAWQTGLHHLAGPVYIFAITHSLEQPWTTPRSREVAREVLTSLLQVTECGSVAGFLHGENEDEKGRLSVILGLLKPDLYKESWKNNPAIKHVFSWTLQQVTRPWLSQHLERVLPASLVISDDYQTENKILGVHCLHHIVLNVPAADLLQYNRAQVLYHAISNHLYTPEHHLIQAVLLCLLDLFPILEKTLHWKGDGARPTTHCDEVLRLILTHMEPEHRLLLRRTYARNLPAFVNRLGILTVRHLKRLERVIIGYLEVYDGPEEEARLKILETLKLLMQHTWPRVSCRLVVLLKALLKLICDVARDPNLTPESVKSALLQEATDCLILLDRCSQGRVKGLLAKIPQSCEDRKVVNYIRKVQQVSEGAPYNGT
inactive: [1] 0.024 | [2] -0.038 | [3] 0.016 | [4] -0.074 | entinostat -0.004 | citarinostat -0.035 | silmitasertib -0.047 | [5] 0.059 | [6] -0.023

WDR11 (UniProt Q9BZH6)
inactive: [1] 0.039 | [2] -0.164 | [3] -0.087 | [4] -0.192 | entinostat -0.024 | vorinostat -0.007 | citarinostat -0.067 | silmitasertib -0.025 | [5] -0.016 | [6] -0.036

VKORC1 (UniProt Q9BQB6)
UniProt Q9BQB6, sequence (Q9BQB6 whole entry, looked up): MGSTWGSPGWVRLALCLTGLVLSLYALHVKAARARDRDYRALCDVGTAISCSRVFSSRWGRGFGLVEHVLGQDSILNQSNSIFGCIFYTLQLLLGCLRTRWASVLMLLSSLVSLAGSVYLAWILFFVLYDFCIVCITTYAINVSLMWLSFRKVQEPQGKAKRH
inactive: [1] -0.006 | [2] 0 | [3] -0.054 | [4] -0.114 | entinostat 0.025 | vorinostat -0.034 | citarinostat 0.001 | silmitasertib -0.023 | [6] 0.073

TOMM5 isoform 2 (UniProt Q8N4H5)
UniProt Q8N4H5, sequence (Q8N4H5 whole entry, looked up): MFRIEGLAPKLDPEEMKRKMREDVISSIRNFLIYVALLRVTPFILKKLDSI
inactive: [1] -0.053 | [2] 0.002 | [3] -0.083 | [4] 0.084 | entinostat 0.067 | vorinostat -0.117 | citarinostat 0.039 | silmitasertib -0.043 | [5] -0.158 | [6] 0.099

VPS33B (UniProt Q9H267)
UniProt Q9H267, sequence (Q9H267 whole entry, looked up): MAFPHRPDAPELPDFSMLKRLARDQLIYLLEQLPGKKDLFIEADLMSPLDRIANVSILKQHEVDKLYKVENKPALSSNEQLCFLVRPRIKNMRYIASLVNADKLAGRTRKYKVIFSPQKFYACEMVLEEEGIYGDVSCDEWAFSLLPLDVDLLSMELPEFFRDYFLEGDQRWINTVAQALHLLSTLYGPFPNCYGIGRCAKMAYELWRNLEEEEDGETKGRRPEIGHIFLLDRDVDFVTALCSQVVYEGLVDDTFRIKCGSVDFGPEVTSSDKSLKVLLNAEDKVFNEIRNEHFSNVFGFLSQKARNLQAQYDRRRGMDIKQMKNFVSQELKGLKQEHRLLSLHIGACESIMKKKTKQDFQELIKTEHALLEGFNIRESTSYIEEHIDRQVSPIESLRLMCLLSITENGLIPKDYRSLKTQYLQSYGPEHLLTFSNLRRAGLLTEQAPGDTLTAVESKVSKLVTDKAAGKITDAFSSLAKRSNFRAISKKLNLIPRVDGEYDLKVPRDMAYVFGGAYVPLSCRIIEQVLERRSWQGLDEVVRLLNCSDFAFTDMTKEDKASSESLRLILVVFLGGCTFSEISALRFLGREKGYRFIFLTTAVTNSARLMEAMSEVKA
inactive: [1] -0.013 | [2] -0.154 | [3] -0.118 | [4] -0.018 | entinostat 0.094 | vorinostat 0.072 | citarinostat 0.076 | silmitasertib -0.011 | [5] 0.017 | [6] -0.057

WARS1 (UniProt G3V277)
inactive: [1] 0.029 | [2] -0.52 | [3] -0.131 | [4] -0.302 | entinostat 0.025 | vorinostat -0.047 | silmitasertib 0.001

VRK1 (UniProt Q99986)
UniProt Q99986, sequence (Q99986 whole entry, looked up): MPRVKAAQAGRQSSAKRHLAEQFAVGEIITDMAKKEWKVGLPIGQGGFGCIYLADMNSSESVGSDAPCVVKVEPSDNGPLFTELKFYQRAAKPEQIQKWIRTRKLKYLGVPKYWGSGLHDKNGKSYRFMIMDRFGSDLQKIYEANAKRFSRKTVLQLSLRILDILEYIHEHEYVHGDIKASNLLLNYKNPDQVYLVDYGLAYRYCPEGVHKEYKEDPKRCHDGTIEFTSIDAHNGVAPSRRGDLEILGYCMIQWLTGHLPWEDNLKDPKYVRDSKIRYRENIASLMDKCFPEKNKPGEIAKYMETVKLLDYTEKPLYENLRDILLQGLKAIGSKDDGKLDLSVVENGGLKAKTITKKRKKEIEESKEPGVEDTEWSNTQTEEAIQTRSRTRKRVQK
inactive: [1] -0.056 | [2] 0.025 | [3] -0.11 | [4] -0.144 | entinostat 0.059 | vorinostat 0.046 | citarinostat 0.023 | silmitasertib -0.028 | [5] -0.138 | [6] 0.063

VPS35L (UniProt Q7Z3J2)
inactive: [1] -0.038 | [2] 0.004 | [3] -0.137 | [4] -0.012 | entinostat 0.006 | vorinostat -0.039 | citarinostat 0.08 | silmitasertib 0.111 | [5] -0.006 | [6] -0.062

WEE1 (UniProt P30291)
UniProt P30291, sequence (P30291 whole entry, looked up): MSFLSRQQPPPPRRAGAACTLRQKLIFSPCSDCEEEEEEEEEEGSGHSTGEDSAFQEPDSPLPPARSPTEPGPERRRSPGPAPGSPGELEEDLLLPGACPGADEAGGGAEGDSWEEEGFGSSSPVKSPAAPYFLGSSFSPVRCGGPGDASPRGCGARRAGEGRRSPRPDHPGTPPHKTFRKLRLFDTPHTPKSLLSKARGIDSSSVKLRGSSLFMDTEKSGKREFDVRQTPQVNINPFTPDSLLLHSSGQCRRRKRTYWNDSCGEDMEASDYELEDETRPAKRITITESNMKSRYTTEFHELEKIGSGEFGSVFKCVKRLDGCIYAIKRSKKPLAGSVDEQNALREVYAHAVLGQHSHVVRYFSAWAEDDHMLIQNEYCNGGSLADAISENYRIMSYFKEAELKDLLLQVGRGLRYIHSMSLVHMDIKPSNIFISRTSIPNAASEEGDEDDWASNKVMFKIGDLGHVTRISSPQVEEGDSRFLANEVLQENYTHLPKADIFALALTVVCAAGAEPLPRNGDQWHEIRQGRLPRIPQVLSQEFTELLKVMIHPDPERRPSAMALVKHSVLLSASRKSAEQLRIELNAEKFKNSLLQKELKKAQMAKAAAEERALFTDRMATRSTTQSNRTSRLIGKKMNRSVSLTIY
inactive: [1] -0.455 | [2] 0.205 | [3] 0.04 | [4] -0.045 | entinostat 0.47 | vorinostat 0.05 | silmitasertib -0.122 | [5] 0.089

TRIP10 isoform 2 (UniProt Q15642)
UniProt Q15642, sequence (Q15642 whole entry, looked up): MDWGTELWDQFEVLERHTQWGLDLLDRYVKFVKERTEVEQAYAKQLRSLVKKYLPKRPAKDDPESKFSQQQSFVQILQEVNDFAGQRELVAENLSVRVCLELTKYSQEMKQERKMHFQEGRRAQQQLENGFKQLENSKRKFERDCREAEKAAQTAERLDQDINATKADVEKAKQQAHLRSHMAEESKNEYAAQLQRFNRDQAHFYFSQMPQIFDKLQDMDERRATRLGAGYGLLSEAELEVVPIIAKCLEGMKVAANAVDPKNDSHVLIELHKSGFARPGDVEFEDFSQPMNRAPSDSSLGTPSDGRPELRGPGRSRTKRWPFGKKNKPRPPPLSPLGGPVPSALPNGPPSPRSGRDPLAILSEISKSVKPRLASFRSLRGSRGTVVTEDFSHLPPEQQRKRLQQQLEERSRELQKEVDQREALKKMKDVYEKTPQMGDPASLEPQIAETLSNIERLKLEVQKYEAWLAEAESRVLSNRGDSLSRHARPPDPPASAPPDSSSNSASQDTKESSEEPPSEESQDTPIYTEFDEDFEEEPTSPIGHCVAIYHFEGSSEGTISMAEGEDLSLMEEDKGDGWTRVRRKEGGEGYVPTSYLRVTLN
active: [4] -0.849
inactive: [1] -0.067 | [2] 0.057 | [3] -0.065 | entinostat -0.2 | vorinostat 0.026 | citarinostat -0.11 | silmitasertib -0.065 | [5] -0.052 | [6] 0.008

VWA8 (UniProt A3KMH1)
inactive: [1] -0.017 | [2] -0.024 | [3] -0.135 | [4] -0.016 | entinostat 0.008 | vorinostat 0.096 | citarinostat 0.048 | silmitasertib -0.046 | [5] -0.071 | [6] -0.039

TPP1 (UniProt O14773)
UniProt O14773, sequence (O14773 whole entry, looked up): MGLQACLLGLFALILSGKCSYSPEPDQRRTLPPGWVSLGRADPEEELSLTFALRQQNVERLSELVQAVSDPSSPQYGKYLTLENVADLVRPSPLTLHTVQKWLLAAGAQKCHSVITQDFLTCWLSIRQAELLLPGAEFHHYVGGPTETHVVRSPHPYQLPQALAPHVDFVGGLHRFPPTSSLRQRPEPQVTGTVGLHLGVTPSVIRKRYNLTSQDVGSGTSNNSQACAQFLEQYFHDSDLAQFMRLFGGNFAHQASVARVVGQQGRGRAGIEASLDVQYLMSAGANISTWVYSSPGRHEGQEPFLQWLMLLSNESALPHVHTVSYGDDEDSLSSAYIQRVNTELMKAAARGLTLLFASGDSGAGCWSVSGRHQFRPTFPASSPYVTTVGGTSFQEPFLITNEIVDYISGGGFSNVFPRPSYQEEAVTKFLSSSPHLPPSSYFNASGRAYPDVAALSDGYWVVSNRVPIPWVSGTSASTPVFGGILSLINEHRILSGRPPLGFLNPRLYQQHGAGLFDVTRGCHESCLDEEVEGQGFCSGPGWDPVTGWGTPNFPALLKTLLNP
inactive: [1] -0.036 | [2] -0.037 | [3] -0.174 | [4] -0.08 | entinostat 0.036 | vorinostat 0.031 | citarinostat 0.035 | silmitasertib -0.036 | [5] -0.014 | [6] -0.091

TRIM44 (UniProt Q96DX7)
UniProt Q96DX7, sequence (Q96DX7 whole entry, looked up): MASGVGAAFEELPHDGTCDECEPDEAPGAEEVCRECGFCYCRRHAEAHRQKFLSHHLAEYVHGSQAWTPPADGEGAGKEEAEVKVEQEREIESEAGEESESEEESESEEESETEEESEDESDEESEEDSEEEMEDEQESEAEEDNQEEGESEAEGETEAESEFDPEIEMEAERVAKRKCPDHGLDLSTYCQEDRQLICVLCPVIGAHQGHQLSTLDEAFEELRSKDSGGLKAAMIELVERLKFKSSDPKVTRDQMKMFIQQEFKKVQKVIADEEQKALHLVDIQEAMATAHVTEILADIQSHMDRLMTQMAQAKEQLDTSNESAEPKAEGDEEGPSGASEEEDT
inactive: [1] 0 | [2] -0.037 | [3] -0.048 | [4] 0.02 | entinostat -0.048 | vorinostat 0.015 | citarinostat 0.008 | silmitasertib 0.045 | [6] -0.083

WASH2P (UniProt Q6VEQ5)
UniProt Q6VEQ5, sequence (Q6VEQ5 whole entry, looked up): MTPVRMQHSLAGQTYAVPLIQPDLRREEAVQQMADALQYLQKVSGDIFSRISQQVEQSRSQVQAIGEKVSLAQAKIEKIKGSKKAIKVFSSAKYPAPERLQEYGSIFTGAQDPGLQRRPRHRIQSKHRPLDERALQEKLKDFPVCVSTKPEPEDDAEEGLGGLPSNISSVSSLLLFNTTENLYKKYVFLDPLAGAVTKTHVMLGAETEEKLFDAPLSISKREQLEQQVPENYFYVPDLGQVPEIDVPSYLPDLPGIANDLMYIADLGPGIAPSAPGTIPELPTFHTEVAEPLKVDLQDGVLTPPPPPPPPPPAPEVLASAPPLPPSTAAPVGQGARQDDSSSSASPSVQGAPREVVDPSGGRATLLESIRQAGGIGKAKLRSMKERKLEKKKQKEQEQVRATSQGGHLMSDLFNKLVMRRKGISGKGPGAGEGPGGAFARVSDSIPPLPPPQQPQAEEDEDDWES
inactive: [1] 0.067 | [2] -0.088 | [4] 0.02 | entinostat 0.028 | vorinostat -0.016 | citarinostat 0.029 | silmitasertib 0.06 | [5] 0.092 | [6] -0.045
active: [3] -0.314

UBE2Q1 (UniProt Q7Z7E8)
UniProt Q7Z7E8, sequence (Q7Z7E8 whole entry, looked up): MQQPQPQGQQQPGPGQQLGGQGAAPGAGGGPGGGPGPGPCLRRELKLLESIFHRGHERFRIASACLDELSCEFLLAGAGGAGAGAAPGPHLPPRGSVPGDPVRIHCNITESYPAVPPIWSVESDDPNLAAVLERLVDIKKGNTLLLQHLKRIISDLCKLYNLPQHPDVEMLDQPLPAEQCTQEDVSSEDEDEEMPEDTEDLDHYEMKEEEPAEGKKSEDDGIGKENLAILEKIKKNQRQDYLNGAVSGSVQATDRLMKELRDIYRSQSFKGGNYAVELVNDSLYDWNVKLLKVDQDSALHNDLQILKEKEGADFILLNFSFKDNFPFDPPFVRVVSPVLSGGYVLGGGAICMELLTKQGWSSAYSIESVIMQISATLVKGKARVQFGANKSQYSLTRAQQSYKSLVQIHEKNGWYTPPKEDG
inactive: [1] -0.01 | [2] -0.059 | [3] -0.084 | [4] -0.012 | entinostat 0.03 | vorinostat 0.084 | citarinostat 0.029 | silmitasertib 0.074 | [5] -0.035 | [6] -0.035

Reference: the supplement of paper PMC10849652
